Reference: PubChem BioAssay (NCI)
The panel holds about 79,000 compounds, 15% with a hit somewhere; the sample as a whole holds those more often. Cut-off read from the data, not from the text of the source: active = growth inhibition above about 70%; inactive = the rest.

Tests used:
[1] = NCI Yeast Anticancer Drug Screen. Data for the rad50 strain (AID 155);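 note: 0% = growth of vehicle-only cultures of the same strain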; details: S. cerevisiae rad50 strain growth inhibition; at 50.0 µM; active compounds read high
Procedure, shortened: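 A DNA repair-deficient yeast mutant serves as the test organism; compound-induced growth inhibition is calculated against vehicle-treated cells.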

[2] = NCI Yeast Anticancer Drug Screen. Data for the mec2-1 strain (AID 157); details: S. cerevisiae mec2-1 strain, at 50.0 µM, active compounds read high
Procedure, shortened: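 Each compound was tested on mec2-1 yeast, a strain altered in DNA damage repair or cell cycle control. Growth inhibition is reported relative to vehicle.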

[3] = NCI Yeast Anticancer Drug Screen. Data for the sgs1 mgt1 strain (AID 161);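 note: 0% = growth of cultures given vehicle only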; details: S. cerevisiae sgs1 mgt1 strain, at 50.0 µM, active compounds read high
Procedure, shortened: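 Read-out: growth inhibition vs vehicle controls. Cells: mutant yeast strain deficient in DNA damage repair.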

[4] = NCI Yeast Anticancer Drug Screen. Data for the cln2 rad14 strain (AID 165);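 note: 0% = growth equal to vehicle treated cultures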; details: S. cerevisiae cln2 rad14 strain, at 50.0 µM, active compounds read high
Procedure, shortened: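 Test compounds were added to cln2 rad14 yeast cultures; inhibition of growth was then determined by comparison with vehicle treatment.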

[5] = NCI Yeast Anticancer Drug Screen. Data for the bub3 strain (AID 167); details: S. cerevisiae bub3 mutant strain, at 50.0 µM, active compounds read high
Procedure, shortened: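 Inhibition values come from growth of compound-treated mutant yeast normalised to vehicle-treated controls.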

[6] = NCI Yeast Anticancer Drug Screen. Data for the mlh1 rad18 strain (AID 175); details: S. cerevisiae mlh1 rad18 strain growth inhibition; at 50.0 µM; active compounds read high
Procedure, shortened: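 Inhibition values reflect reduced growth of mutant yeast versus vehicle-treated controls following compound exposure; the mutations affect DNA damage repair.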

Measured: growth inhibition

C=C(C)[C@@H]1CC[C@]2(CO)CC[C@]3(C)[C@H](CC[C@@H]4[C@@]5(C)CC[C@H](O)C(C)(C)[C@@H]5CC[C@]43C)[C@@H]12
inactive: [1] 15.6% | [2] -4.3% | [3] -18.1% | [4] 11.8% | [5] -11.7% | [6] 29.1%

CCOC(=O)c1cc(Cl)c(O)c(Cl)c1
inactive: [1] 4.5% | [2] -14% | [3] 1.4% | [4] 11.7% | [5] 3.25% | [6] 13.9%

CCC(=O)Oc1ccc2ccccc2c1
inactive: [1] 49.4% | [2] 32.8% | [3] 28.5% | [4] 14.8% | [5] 17.4% | [6] 29.8%

CCC(=O)C1C(=O)c2ccccc2C1=O
inactive: [1] 20.9% | [2] -12.6% | [3] -17.5% | [4] -13.8% | [5] 6.1% | [6] 20.4%

CC(C)N(C(=O)c1ccccc1)C(C)C
inactive: [1] 20.2% | [2] 26.2% | [3] 29.4% | [4] -20.1% | [5] -7.35% | [6] 2.35%

CCOc1ccc(C(=O)NCC(C)C)cc1
inactive: [1] -1.2% | [2] 2.4% | [3] 26.6% | [4] -14.1% | [5] 9% | [6] -13.7%

CCOC(=O)c1c[nH][nH]c1=O
inactive: [1] -9.05% | [2] -8.45% | [3] -3.55% | [4] -18.2% | [5] 7.85% | [6] 5.8%

NC(=S)N/N=C/c1ccc(OC(=O)COc2ccc(Cl)cc2)cn1
inactive: [1] 5.65% | [2] 7.85% | [3] 31.4% | [4] -1.25% | [5] 4.2% | [6] 9.5%

O=c1[nH]c(=O)c2cc(Cl)cc(Cl)c2[nH]1
inactive: [1] -2.05% | [2] -15.3% | [3] -1.4% | [4] 14% | [5] 9.25% | [6] 7.3%

COc1cccc(N=CNc2cccc(OC)c2)c1
inactive: [1] -36.2% | [2] -34.7% | [3] -17.4% | [4] 8.55% | [5] -11.8% | [6] -27.9%

C/C(O)=C(/C=N\C(=S)Nc1ccc(S(=O)(=O)Nc2nccs2)cc1)C(=O)Nc1ccccc1C
inactive: [1] -14.3% | [2] 8.1% | [3] 15.3% | [4] 32.8% | [5] 7.65% | [6] -18.8%

O=C(Nc1c(Cl)cc(Cl)cc1Cl)ON=C1CCCCC1
inactive: [1] 1.2% | [2] -19% | [3] 11.1% | [4] 12.9% | [5] 15.5% | [6] 3.6%

Oc1ccc(CCC2CCNc3ccccc32)cc1 (configuration not stated)
inactive: [1] 0.35% | [2] -1.85% | [3] -14.2% | [4] -11.7% | [5] -3.95% | [6] -3.9%

COC1OC(CO)C(OC)C(O)C1O (configuration not stated)
inactive: [1] -5.6% | [2] 0.2% | [3] 0.2% | [4] -6.7% | [5] -0.65% | [6] -2.2%

S=c1nc2[nH]c3ccccc3c2n[nH]1
inactive: [1] 8.45% | [2] -17.9% | [3] -5.65% | [4] -7.3% | [5] -8.95% | [6] 6.45%

Cc1c(Cl)cccc1N=C=S
inactive: [1] -9.85% | [2] -24% | [3] 15.4% | [4] 11.5% | [5] -0.95% | [6] 8.7%

C/C(=N\Nc1ccc([N+](=O)[O-])cc1[N+](=O)[O-])c1ccc(Br)cc1
inactive: [1] -8.7% | [2] -2.2% | [3] 2.35% | [4] -12.8% | [5] 8.7% | [6] 3.05%

Cc1ccc(Cc2ccc(C)cc2)cc1
inactive: [1] -30.2% | [2] -34.2% | [3] -30.3% | [4] 3% | [5] -4.6% | [6] -8.2%

O=[N+]([O-])c1c(Cl)ncnc1Cl
inactive: [1] -52.5% | [2] -47.8% | [3] -56.8% | [4] -13.4% | [5] -48.1% | [6] -16.2%

COC(=O)Cc1cc(COC(C)=O)ccc1C
inactive: [1] 0.05% | [2] 0% | [3] -0.7% | [4] -57% | [5] -17.2% | [6] -7.8%

CC(=O)NC(O)C(Cl)Cl (configuration not stated)
inactive: [1] -14.7% | [2] -6.05% | [3] -6.95% | [4] -23.3% | [5] -5.7% | [6] -14.2%

CC1=CC(=Nc2ccc(N(C)C)cc2)C=C(C)C1=O
inactive: [1] -14.5% | [2] -21.1% | [3] -5.1% | [4] -38.1% | [5] 20.2% | [6] -12.4%

c1ccc2[nH]c(Cc3nc4ccccc4[nH]3)nc2c1
inactive: [1] 48% | [2] -14.4% | [3] 50.4% | [4] 7.65% | [5] 35% | [6] 10.2%

CC(=O)Oc1c(Cl)cccc1-c1ccccc1
inactive: [1] 35.3% | [2] 10.9% | [3] 28.1% | [4] 5.4% | [5] 7.5% | [6] 13.4%

CCC(C)C1CCC(O)CC1 (configuration not stated)
inactive: [1] 30.8% | [2] 9.55% | [3] 9.15% | [4] 21.5% | [5] 24.2% | [6] 18.9%

Nc1c(O)c(S(=O)(=O)O)c(O)c2c1C(=O)c1ccccc1C2=O
inactive: [1] 27.4% | [2] -2.7% | [3] 31.1% | [4] 30.9% | [5] 34.9% | [6] 33.6%

NC(=O)N1CCOCC1
inactive: [1] 15.2% | [2] -7.9% | [3] -12.9% | [4] -27.4% | [5] -14.3% | [6] 17.9%

Cc1[nH]c(=S)[nH]c(=O)c1C
inactive: [1] -5.1% | [2] -28.3% | [3] -35.6% | [4] -3.4% | [5] -34.4% | [6] -1.7%

O=C(O)c1cccc(-n2ncc(Cl)c(Cl)c2=O)c1
inactive: [1] 8.4% | [2] -0.95% | [3] 19.2% | [4] 19% | [5] 21.4% | [6] 19.6%

CNc1ccccc1C(=O)N/N=C/C=C/c1ccccc1
inactive: [1] 31.6% | [2] 0.35% | [3] 31.1% | [4] 2.65% | [5] 5.3% | [6] 14.5%

Cn1c(=O)c2[nH]c(CCCCC(=O)O)nc2n(C)c1=O
inactive: [1] -7.8% | [2] -13.2% | [3] -34.1% | [4] -20.9% | [5] -39.4% | [6] 4.2%

OC(CBr)CCBr (configuration not stated)
inactive: [1] -28.7% | [2] -31.1% | [3] -39.6% | [4] 3.45% | [5] -32.1% | [6] -32%

CCCCCCCCCCCCCC/C=C\C(CC(=O)O)C(=O)O (configuration not stated)
inactive: [1] 4.6% | [2] -15.5% | [3] 6.1% | [4] -32.6% | [5] -28.4% | [6] -19.2%

CCC(/C=C\C(C)=O)CC
inactive: [1] -28.3% | [2] -25.2% | [3] -27.6% | [4] 5.35% | [5] -10.6% | [6] -12.8%

CC(CO)(CO)C(=O)O
inactive: [1] 4.35% | [2] -31.4% | [3] -11.6% | [4] 21.3% | [5] -14% | [6] 10.1%

ON1CCCC1
inactive: [1] -1.35% | [2] -4.15% | [3] -8.9% | [4] -6.6% | [5] 6.4% | [6] 1.5%

ClCc1cccc2c(CCl)cccc12
inactive: [1] 59.6% | [2] -6.25% | [3] 0.9% | [4] 33% | [5] -14.7% | [6] 12.4%

CCNc1ccc2ccccc2c1N=Nc1ccc(N=Nc2ccccc2)cc1
inactive: [1] -12.4% | [2] -30% | [3] 11.5% | [4] 9.75% | [5] -12.7% | [6] -8.55%

CCCCc1ccc2nc(NC(=O)OC)[nH]c2c1
inactive: [1] -4.25% | [2] 21.5% | [3] 13.6% | [4] 28.8% | [5] 21.5% | [6] 11.1%

CC(=O)c1cccc(NS(=O)(=O)c2ccc(C)cc2)c1
inactive: [1] -4.85% | [2] -21.2% | [3] -18.1% | [4] -36.7% | [5] -7.9% | [6] 35.9%

OCC1CCC(O)C(CO)N1 (configuration not stated)
inactive: [1] -6.65% | [2] -29.6% | [3] -22.7% | [4] 8.85% | [5] -16.2% | [6] -15.8%

CCCCNC(=O)c1ccc(OCC)cc1
inactive: [1] 12.2% | [2] 20.4% | [3] 33.3% | [4] -16.4% | [5] -8.85% | [6] -0.1%
